Data on 4 compounds can be found in ChEMBL document CHEMBL2218924, “A broad activity screen in support of a chemogenomic map for kinase signalling research and drug discovery” (Biochem J, 2013).

Experiment [1] deals with T1, Tyrosine-protein kinase Mer (Homo sapiens) (UniProt Q12866).
T1 sequence (whole entry): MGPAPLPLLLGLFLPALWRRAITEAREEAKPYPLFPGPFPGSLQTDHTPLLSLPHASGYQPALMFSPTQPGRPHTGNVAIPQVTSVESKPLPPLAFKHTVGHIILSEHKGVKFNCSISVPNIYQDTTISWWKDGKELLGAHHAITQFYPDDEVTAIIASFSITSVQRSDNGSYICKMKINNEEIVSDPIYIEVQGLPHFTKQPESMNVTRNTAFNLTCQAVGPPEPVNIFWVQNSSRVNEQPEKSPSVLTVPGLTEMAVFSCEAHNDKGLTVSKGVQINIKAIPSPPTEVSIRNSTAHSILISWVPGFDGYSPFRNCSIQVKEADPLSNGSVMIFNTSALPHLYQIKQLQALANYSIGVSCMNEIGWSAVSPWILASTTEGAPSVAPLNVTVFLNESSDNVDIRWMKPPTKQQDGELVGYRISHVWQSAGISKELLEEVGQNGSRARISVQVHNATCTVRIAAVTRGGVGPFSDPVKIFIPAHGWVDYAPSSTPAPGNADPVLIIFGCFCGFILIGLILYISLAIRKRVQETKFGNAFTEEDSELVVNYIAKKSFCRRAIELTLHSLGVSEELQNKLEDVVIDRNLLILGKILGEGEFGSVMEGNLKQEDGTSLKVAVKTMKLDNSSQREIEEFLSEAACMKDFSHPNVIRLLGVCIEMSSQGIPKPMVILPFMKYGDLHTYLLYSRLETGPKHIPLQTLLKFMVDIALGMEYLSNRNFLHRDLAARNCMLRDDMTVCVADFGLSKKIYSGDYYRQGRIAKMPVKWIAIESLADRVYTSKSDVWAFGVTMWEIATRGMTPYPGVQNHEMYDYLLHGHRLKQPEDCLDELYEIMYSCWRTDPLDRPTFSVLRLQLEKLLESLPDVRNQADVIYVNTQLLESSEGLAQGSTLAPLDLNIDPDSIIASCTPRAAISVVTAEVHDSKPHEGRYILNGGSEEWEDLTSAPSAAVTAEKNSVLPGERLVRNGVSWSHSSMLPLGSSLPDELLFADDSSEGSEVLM
Particulars: at 1 µM.

In experiment [2] the target is T1, Tyrosine-protein kinase Mer (Homo sapiens). Particulars: at 10 µM.
For experiment [3], the target named is MAP kinase-interacting serine/threonine-protein kinase 2 (Homo sapiens) (UniProt Q9HBH9). Particulars: at 1 µM.
Experiment [4] shares this target. Particulars: at 10 µM.
The target of experiment [5] is T2, Muscle, skeletal receptor tyrosine-protein kinase (Homo sapiens) (UniProt O15146).
T2 sequence (whole entry): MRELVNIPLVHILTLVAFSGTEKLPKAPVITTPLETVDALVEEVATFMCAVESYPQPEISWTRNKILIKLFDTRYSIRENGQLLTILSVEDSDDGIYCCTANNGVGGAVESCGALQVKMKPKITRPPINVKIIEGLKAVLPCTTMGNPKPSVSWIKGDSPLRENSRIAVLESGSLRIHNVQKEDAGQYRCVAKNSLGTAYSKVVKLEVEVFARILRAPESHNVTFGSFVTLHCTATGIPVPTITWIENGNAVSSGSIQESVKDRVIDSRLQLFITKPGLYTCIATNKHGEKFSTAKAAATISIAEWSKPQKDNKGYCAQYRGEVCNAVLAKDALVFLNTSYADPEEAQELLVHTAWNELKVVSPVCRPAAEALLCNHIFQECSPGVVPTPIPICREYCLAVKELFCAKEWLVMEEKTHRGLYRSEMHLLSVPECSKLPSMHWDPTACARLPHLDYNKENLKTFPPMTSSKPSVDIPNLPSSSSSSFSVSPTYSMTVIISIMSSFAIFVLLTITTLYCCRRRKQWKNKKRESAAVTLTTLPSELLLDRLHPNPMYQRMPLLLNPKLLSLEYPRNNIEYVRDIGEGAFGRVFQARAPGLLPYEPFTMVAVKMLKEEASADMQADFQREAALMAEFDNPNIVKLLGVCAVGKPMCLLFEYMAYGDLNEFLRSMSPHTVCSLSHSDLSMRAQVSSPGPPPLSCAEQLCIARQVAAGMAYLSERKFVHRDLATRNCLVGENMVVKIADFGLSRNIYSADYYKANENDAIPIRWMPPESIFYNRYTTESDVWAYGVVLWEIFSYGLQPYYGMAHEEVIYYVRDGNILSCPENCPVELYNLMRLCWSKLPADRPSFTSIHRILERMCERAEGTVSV
Particulars: at 1 µM.

For experiment [6], the target named is T2, Muscle, skeletal receptor tyrosine-protein kinase (Homo sapiens). Particulars: at 10 µM.
For experiment [7], the target named is T3, Serine/threonine-protein kinase Nek2 (Homo sapiens) (UniProt P51955).
T3 sequence (whole entry): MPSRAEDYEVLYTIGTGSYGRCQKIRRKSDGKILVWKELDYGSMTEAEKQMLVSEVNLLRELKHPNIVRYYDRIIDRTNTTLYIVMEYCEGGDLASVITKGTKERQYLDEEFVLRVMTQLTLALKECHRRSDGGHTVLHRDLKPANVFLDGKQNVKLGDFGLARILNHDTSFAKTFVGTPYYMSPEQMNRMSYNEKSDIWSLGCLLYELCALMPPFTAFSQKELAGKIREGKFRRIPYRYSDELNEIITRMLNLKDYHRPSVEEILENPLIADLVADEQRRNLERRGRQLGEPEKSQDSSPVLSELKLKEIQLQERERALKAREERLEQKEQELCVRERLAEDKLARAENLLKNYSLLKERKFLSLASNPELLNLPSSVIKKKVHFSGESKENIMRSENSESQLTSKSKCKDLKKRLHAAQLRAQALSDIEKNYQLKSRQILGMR
Particulars: at 10 µM.

The target in experiment [8] is Serine/threonine-protein kinase tousled-like 2 (Homo sapiens) (UniProt Q86UE8). Particulars: at 10 µM.
In experiment [9] the target is T4, Testis-specific serine/threonine-protein kinase 1 (Homo sapiens) (UniProt Q9BXA7).
T4 sequence (whole entry): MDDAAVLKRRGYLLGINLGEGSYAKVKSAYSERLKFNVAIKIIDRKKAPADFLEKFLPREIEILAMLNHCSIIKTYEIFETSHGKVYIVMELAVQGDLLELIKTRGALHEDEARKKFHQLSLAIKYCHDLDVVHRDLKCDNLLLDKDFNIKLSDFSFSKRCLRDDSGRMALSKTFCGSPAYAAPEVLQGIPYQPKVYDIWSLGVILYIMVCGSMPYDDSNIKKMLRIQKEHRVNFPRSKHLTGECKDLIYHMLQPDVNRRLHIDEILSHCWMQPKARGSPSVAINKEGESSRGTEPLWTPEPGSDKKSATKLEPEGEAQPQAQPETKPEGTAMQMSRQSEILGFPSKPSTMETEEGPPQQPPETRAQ
Particulars: at 1 µM.

Experiment [10] concerns the target T4, Testis-specific serine/threonine-protein kinase 1 (Homo sapiens). Particulars: at 10 µM.
In experiment [11] the target is Hepatocyte growth factor receptor (Homo sapiens) (UniProt P08581). Particulars: at 1 µM.
Experiment [12] has the same target. Particulars: at 10 µM.
The target in experiment [13] is T5, Serine/threonine-protein kinase Nek3 (Homo sapiens) (UniProt P51956).
T5 sequence (whole entry): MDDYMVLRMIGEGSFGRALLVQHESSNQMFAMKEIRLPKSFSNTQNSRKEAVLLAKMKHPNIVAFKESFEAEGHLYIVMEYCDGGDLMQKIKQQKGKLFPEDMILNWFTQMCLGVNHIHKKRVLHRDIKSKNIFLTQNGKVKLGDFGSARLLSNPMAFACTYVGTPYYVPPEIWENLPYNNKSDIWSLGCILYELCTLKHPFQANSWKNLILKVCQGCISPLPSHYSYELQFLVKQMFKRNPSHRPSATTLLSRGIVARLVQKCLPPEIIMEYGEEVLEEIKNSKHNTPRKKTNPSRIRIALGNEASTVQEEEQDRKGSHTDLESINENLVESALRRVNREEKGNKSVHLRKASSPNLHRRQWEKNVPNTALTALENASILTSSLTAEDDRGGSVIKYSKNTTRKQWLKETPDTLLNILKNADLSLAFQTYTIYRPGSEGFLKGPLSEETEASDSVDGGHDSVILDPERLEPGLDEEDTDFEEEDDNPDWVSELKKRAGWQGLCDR
Particulars: at 1 µM.

The target of experiment [14] is T5, Serine/threonine-protein kinase Nek3 (Homo sapiens). Particulars: at 10 µM.
Experiment [15] addresses T6, Serine/threonine-protein kinase Nek11 (Homo sapiens) (UniProt Q8NG66).
T6 sequence (whole entry): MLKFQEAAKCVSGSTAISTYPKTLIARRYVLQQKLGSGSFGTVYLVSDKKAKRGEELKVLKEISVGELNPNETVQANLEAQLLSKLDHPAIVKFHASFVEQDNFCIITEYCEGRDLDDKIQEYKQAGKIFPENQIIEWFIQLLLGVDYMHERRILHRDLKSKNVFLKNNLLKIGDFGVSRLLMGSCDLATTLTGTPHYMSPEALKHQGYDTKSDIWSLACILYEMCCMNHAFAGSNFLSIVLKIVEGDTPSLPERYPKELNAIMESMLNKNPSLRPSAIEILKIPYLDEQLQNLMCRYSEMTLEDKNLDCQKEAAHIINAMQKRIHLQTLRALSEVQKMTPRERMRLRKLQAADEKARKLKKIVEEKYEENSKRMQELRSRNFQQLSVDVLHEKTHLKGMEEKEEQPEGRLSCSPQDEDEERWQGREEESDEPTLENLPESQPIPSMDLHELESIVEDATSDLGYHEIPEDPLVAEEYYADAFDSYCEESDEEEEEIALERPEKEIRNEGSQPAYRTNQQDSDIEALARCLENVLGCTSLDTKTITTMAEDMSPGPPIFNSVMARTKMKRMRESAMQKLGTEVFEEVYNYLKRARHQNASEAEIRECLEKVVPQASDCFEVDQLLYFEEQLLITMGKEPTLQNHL
Particulars: at 1 µM.

In experiment [16] the target is T6, Serine/threonine-protein kinase Nek11 (Homo sapiens). Particulars: at 10 µM.
The target of experiment [17] is T3, Serine/threonine-protein kinase Nek2 (Homo sapiens). Particulars: at 1 µM.
The target in experiment [18] is Serine/threonine-protein kinase tousled-like 2 (Homo sapiens) (UniProt Q86UE8). Particulars: at 1 µM.
Experiment [19] has as its target T7, Testis-specific serine/threonine-protein kinase 2 (Homo sapiens) (UniProt Q96PF2).
T7 sequence (whole entry): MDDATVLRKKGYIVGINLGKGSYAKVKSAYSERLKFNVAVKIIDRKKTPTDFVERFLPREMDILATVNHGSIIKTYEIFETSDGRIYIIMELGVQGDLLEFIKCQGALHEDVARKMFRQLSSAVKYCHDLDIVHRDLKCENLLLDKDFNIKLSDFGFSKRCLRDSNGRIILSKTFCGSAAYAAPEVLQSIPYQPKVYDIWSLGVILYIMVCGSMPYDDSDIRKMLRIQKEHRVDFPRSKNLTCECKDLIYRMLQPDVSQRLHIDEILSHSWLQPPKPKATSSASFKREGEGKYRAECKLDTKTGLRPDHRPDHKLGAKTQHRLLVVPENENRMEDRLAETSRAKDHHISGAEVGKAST
Particulars: at 1 µM.

In experiment [20] the target is T7, Testis-specific serine/threonine-protein kinase 2 (Homo sapiens). Particulars: at 10 µM.

Structures are written as SMILES.

Chain of Hepatocyte growth factor receptor (Homo sapiens) (P08581 whole entry): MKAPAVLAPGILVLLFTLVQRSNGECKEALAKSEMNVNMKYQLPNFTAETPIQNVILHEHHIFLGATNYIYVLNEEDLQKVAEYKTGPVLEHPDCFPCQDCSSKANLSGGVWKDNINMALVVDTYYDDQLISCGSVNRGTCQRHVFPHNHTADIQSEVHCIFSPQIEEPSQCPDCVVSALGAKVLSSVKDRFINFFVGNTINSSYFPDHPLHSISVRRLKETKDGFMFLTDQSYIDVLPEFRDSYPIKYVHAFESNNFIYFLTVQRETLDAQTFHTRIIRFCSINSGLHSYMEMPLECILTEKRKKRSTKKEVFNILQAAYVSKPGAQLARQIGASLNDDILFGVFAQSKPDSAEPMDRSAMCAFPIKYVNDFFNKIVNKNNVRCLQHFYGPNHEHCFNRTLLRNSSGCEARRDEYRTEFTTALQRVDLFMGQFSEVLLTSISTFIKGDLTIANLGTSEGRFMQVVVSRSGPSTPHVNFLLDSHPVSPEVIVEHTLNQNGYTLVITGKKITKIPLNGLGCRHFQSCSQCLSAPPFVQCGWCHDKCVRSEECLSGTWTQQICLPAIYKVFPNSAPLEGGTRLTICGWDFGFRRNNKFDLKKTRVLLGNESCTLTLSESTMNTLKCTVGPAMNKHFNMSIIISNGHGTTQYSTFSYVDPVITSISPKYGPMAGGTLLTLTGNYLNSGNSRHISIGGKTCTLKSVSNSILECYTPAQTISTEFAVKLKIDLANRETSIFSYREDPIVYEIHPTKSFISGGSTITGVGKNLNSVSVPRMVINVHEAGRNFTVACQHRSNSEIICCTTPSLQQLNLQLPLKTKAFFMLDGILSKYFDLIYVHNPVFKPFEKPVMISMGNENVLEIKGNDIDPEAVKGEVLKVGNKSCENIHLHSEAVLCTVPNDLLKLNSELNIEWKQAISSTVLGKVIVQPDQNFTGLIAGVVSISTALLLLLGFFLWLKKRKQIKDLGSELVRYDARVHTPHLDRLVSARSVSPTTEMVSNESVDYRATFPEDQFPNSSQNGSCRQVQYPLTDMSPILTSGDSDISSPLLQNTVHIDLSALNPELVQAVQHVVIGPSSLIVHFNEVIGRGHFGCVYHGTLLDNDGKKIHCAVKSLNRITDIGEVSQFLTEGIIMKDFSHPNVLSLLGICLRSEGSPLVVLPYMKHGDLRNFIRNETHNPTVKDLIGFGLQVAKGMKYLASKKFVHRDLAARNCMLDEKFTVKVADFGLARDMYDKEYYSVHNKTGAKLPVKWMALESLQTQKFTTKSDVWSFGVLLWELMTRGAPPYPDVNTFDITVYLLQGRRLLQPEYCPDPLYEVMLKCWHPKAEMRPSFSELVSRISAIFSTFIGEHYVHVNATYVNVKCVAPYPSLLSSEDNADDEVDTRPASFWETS
Chain of MAP kinase-interacting serine/threonine-protein kinase 2 (Homo sapiens) (Q9HBH9 whole entry, looked up): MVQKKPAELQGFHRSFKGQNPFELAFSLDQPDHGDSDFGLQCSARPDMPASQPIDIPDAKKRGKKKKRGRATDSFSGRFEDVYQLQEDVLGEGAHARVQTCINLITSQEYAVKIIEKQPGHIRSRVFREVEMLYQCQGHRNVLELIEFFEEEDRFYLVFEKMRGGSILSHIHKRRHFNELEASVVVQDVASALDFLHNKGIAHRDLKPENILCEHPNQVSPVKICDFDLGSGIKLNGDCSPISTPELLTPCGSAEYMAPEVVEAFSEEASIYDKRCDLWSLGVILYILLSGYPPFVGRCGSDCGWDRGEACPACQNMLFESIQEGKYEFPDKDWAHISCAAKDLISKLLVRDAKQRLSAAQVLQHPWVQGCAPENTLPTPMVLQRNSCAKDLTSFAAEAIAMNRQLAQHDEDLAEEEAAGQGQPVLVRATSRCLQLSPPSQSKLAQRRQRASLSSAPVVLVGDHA
Chain of Serine/threonine-protein kinase tousled-like 2 (Homo sapiens) (Q86UE8 whole entry, looked up): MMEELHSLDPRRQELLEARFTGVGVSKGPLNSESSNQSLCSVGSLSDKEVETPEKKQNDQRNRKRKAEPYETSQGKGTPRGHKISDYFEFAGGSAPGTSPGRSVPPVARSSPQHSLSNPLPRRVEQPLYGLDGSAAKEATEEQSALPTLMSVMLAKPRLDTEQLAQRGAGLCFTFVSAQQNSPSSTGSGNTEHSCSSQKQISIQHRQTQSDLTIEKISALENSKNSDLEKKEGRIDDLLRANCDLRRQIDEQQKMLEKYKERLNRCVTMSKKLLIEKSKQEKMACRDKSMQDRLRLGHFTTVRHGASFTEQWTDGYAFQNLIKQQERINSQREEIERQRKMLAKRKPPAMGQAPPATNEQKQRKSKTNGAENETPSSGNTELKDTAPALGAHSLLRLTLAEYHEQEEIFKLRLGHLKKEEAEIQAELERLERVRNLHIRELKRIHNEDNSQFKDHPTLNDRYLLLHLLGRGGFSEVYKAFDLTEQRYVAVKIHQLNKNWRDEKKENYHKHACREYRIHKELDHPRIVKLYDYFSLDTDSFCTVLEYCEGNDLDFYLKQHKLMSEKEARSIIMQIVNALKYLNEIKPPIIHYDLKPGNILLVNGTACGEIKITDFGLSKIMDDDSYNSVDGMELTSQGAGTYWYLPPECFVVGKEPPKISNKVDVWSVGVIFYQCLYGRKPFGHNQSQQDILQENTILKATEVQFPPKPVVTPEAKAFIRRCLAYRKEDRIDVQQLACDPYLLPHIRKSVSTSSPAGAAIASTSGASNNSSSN

A word on the residual activity: it is the signal under treatment as a percentage of the control signal. Take `c1cc(-c2cnn3cc(-c4ccc(OCCN5CCCCC5)cc4)cnc23)ccn1`: the residual activity in [1] was determined as 33%; in experiment [2], 3%; in [3], 56%; in [4] it was 24%; in experiment [5], 18%; in experiment [6] it was 1%. The residual activity in experiment [7] turned out to be 86%; in experiment [8], 74%; in experiment [9], 76%; in experiment [10], 45%.

On to `O=C1c2ccccc2-c2nc3nnnn3nc21`, for which the residual activity came to 124% in [1]; 103% in experiment [2]; 127% in [11]; 133% in [12]; 100% in [3]; 75% in [4]. The residual activity is 131% in [5], 105% in experiment [6], 116% in experiment [13] and 102% in [14].

As to `CC(C)[C@H](CO)Nc1nc(Nc2cccc(Cl)c2)c2ncn(C(C)C)c2n1`, the residual activity in [1] is 26%; in experiment [2] it was 0%; in [11] it was 83%; in [12] it was 73%; in [4], 98%; in experiment [5] it was 48%. Also, the residual activity in [6] worked out at 5%; in [15] it was 59%; in [16], 38%; in experiment [17] it was 90%; in experiment [7], 53%; in experiment [13], 84%. Besides, the residual activity stood at 89% in experiment [14]; 100% in experiment [18]; 81% in [8]; 97% in [9]; 72% in experiment [10]; 94% in experiment [19]. In addition, in [20], the residual activity was 79%.

Consider `CCc1nc(-c2ccc(OC)cc2)[nH]c1-c1ccncc1`, for which the residual activity in experiment [3] came out at 105%; in [4], 59%; in experiment [5], 117%; in [6] it was 76%; in [15], 62%; in experiment [16], 72%. The residual activity in experiment [17] turned out to be 112%; in experiment [7], 105%; in [14], 106%; in experiment [18], 107%; in experiment [8], 100%; in experiment [9], 113%.
